In PubChem BioAssay (EPA / NIEHS):
Activity calls are given as the source filed them. The calls were made as follows: active = hit-call score of the fitted dose curve at least 0.9, where 1 is the maximum; inactive = score below 0.9.

Legend:
Settings in all cases: mRNA level, 48 h; actives raise or lower the signal
[1] = read-out: Fatty acid synthase (Homo sapiens) (UniProt P49327); test: LTEA_HepaRG_FASN: Life Technologies and Expression Analysis (LTEA) Assay for Fatty Acid Synthase (FASN) using HepaRG (AID 2283448);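 as to AC50: differentiated human HepaRG liver cells in serum-free induction medium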
Summary of the method: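 HepaRG, 48 h exposure, 8-pt half-log series top 100 uM, 0.5% DMSO vehicle, duplicates. Readout: FASN transcript by Fluidigm qRT-PCR; housekeeping-normalized; bidirectional curve fit vs DMSO baseline.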

[2] = read-out: Cyclin D2 (CCND2), CCND2 (gene 894); test: LTEA_HepaRG_CCND2: Life Technologies and Expression Analysis (LTEA) Assay for Cyclin D2 (CCND2) using HepaRG (AID 2283449);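 also: CCND2 transcript measured by TaqMan qRT-PCR and normalised to three housekeeping genes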
Summary of the method: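 HepaRG, 48 h dosing, 8-pt half-log curve from 100 uM, 0.5% DMSO; duplicate wells. Readout: CCND2 transcript by microfluidic qRT-PCR, housekeeping-normalised; bidirectional fit vs DMSO baseline.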

[3] = read-out: Cyclin Dependent Kinase Inhibitor 1A (CDKN1A), CDKN1A (gene 1026); test: LTEA_HepaRG_CDKN1A: Life Technologies and Expression Analysis (LTEA) Assay for Cyclin Dependent Kinase Inhibitor 1A (CDKN1A) using HepaRG (AID 2283450)
Summary of the method: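 Expression quantified by Fluidigm qRT-PCR with ACTB, GAPDH and POLR2A normalization, fitted bidirectionally against 0.5% DMSO. Cells: HepaRG, plated 48 h then treated 48 h in serum-free induction medium, top concentration 100 uM with half-log dilutions.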

[4] = read-out: Cyclin D1 (CCND1), CCND1 (gene 595); test: LTEA_HepaRG_CCND1: Life Technologies and Expression Analysis (LTEA) Assay for Cyclin D1 (CCND1) using HepaRG (AID 2283451);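 as to AC50: differentiated human HepaRG liver cells in serum-free induction medium; TaqMan qRT-PCR transcript level normalised to ACTB GAPDH and POLR2A housekeeping genes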
Summary of the method: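 Expression of CCND1 was quantified by qRT-PCR on Fluidigm arrays using ACTB, GAPDH and POLR2A as reference genes. HepaRG cultures, plated 48 h beforehand, were dosed for 48 h at up to 100 uM (half-log, 8 points) in 0.5% DMSO.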

[5] = read-out: catalase (CAT), CAT (gene 847); test: LTEA_HepaRG_CAT: Life Technologies and Expression Analysis (LTEA) Assay for catalase (CAT) using HepaRG (AID 2283452)
Summary of the method: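 HepaRG cells in serum-free induction medium, 0.5% DMSO vehicle, exposed 48 h in duplicate over 8 half-log concentrations from 100 uM. CAT mRNA measured by qRT-PCR, normalized to ACTB, GAPDH, POLR2A; bidirectional fit versus DMSO.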

[6] = read-out: flavin-containing dimethylaniline monooxygenases 3 (FMO3), FMO3 (gene 2328); test: LTEA_HepaRG_FMO3: Life Technologies and Expression Analysis (LTEA) Assay for flavin-containing dimethylaniline monooxygenases 3 (FMO3) using HepaRG (AID 2283453)
Summary of the method: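 Eight-point concentration-response in serum-free HepaRG cultures (top 100 uM, 0.5% DMSO, 48 h). Read-out: FMO3 mRNA level normalized to three endogenous control genes, fitted bidirectionally versus vehicle.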

[7] = read-out: Cytochrome P450 (CYP1A1), CYP1A1 (gene 1543); test: LTEA_HepaRG_CYP1A1: Life Technologies and Expression Analysis (LTEA) Assay for Cytochrome P450 (CYP1A1) using HepaRG (AID 2283454)
Summary of the method: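 CYP1A1 transcript levels measured by Fluidigm qRT-PCR against three housekeeping genes, 48 h after chemical dosing of human HepaRG cells (highest concentration 100 uM, half-log steps, 0.5% DMSO vehicle). Gain or loss of signal fitted relative to DMSO.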

[8] = read-out: CFLAR gene, CFLAR (gene 8837); test: LTEA_HepaRG_CFLAR: Life Technologies and Expression Analysis (LTEA) Assay for CFLAR gene using HepaRG (AID 2283455)
Summary of the method: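 qRT-PCR read-out (Fluidigm/TaqMan) of CFLAR mRNA, normalized to three housekeeping genes, in differentiated human HepaRG cells after 48 h chemical exposure; 8-point half-log series from 100 uM in 0.5% DMSO; bidirectional curve fitting versus DMSO.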

[9] = read-out: Forkhead box O1 (FOXO1), FOXO1 (gene 2308); test: LTEA_HepaRG_FOXO1: Life Technologies and Expression Analysis (LTEA) Assay for Forkhead box O1 (FOXO1) using HepaRG (AID 2283456)
Summary of the method: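 HepaRG, 48 h exposure, 8-pt half-log series from 100 uM in 0.5% DMSO, duplicates; Fluidigm qRT-PCR mRNA, housekeeping-normalised; bidirectional fit vs DMSO baseline.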

[10] = read-out: growth arrest and DNA damage 45 (GADD45A), GADD45A (gene 1647); test: LTEA_HepaRG_GADD45A: Life Technologies and Expression Analysis (LTEA) Assay for growth arrest and DNA damage 45 (GADD45A) using HepaRG (AID 2283458)
Summary of the method: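 HepaRG, 48 h exposure, 8 conc. (top 100 uM, half-log steps), 0.5% DMSO vehicle, duplicates. Read-out: qRT-PCR mRNA level, housekeeping-normalized (ACTB/GAPDH/POLR2A). Curves fit bidirectionally vs DMSO baseline.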

[11] = read-out: Forkhead box O3 (FOXO3), FOXO3 (gene 2309); test: LTEA_HepaRG_FOXO3: Life Technologies and Expression Analysis (LTEA) Assay for Forkhead box O3 (FOXO3) using HepaRG (AID 2283459)
Summary of the method: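 qRT-PCR readout of FOXO3 transcript, normalized to three housekeeping genes (ACTB, GAPDH, POLR2A); gain or loss fitted against 0.5% DMSO vehicle. HepaRG cells, 48 h chemical exposure, 8-point half-log series, top 100 uM.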

[12] = read-out: ABC Transporter (ABCB1), ABCB1 (gene 5243); test: LTEA_HepaRG_ABCB1: Life Technologies and Expression Analysis (LTEA) Assay for ABC Transporter (ABCB1) using HepaRG (AID 2283460)
Summary of the method: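 HepaRG, 48 h exposure, 8-pt half-log series from 100 uM, 0.5% DMSO vehicle, duplicates. Readout: ABCB1 transcript by Fluidigm TaqMan qRT-PCR, housekeeping-normalized; bidirectional curve fit vs DMSO baseline.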

[13] = read-out: growth arrest and DNA damage 45 (GADD45B), GADD45B (gene 4616); test: LTEA_HepaRG_GADD45B: Life Technologies and Expression Analysis (LTEA) Assay for growth arrest and DNA damage 45 (GADD45B) using HepaRG (AID 2283461)
Summary of the method: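 Transcript level quantified by Fluidigm TaqMan qRT-PCR with three housekeeping genes for normalization, analyzed for up- or down-regulation against 0.5% DMSO. HepaRG cultures dosed 48 h at eight half-log concentrations up to 100 uM, duplicates.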

[14] = read-out: ABC Transporter (ABCC3), ABCC3 (gene 8714); test: LTEA_HepaRG_ABCC3: Life Technologies and Expression Analysis (LTEA) Assay for ABC Transporter (ABCC3) using HepaRG (AID 2283462)
Summary of the method: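 Transcript level by TaqMan qRT-PCR, normalised to three housekeeping genes, fitted in both directions relative to vehicle. Chemicals tested in duplicate at eight half-log concentrations up to 100 uM for 48 h on HepaRG cells (0.5% DMSO).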

[15] = read-out: ABC Transporter (ABCB11), ABCB11 (gene 8647); test: LTEA_HepaRG_ABCB11: Life Technologies and Expression Analysis (LTEA) Assay for ABC Transporter (ABCB11) using HepaRG (AID 2283463)
Summary of the method: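 HepaRG, 48 h exposure, 8-pt half-log CRC top 100 uM, 0.5% DMSO vehicle, duplicates. Readout: TaqMan qRT-PCR of ABCB11 mRNA, housekeeping-normalized (ACTB/GAPDH/POLR2A). Bidirectional fit vs DMSO baseline.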

[16] = read-out: ABC Transporter (ABCC2), ABCC2 (gene 1244); test: LTEA_HepaRG_ABCC2: Life Technologies and Expression Analysis (LTEA) Assay for ABC Transporter (ABCC2) using HepaRG (AID 2283464)
Summary of the method: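 Endpoint is ABCC2 transcript level from qRT-PCR, normalized to three housekeeping genes and fitted bidirectionally relative to DMSO. Human HepaRG cells received test chemical for 48 h at up to 100 uM (8 points, half-log steps, 0.5% DMSO), duplicate wells.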

[17] = read-out: ATP-citrate lyase (ACLY), ACLY (gene 47); test: LTEA_HepaRG_ACLY: Life Technologies and Expression Analysis (LTEA) Assay for ATP-citrate lyase (ACLY) using HepaRG (AID 2283466)
Summary of the method: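 qRT-PCR readout of ACLY transcript after 48 h chemical treatment of HepaRG cells; expression normalized to three housekeeping genes. Eight-point half-log series, highest 100 uM, 0.5% DMSO vehicle. Gain or loss fitted against DMSO baseline.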

[18] = read-out: Peroxisomal acyl-coenzyme A oxidase 1 (ACOX1) gene, ACOX1 (gene 51); test: LTEA_HepaRG_ACOX1: Life Technologies and Expression Analysis (LTEA) Assay for Peroxisomal acyl-coenzyme A oxidase 1 (ACOX1) gene using HepaRG (AID 2283467)
Summary of the method: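 HepaRG, 48 h chemical exposure, 8-pt half-log series from 100 uM top, 0.5% DMSO vehicle, duplicates. Readout: ACOX1 mRNA by Fluidigm qRT-PCR, housekeeping-normalized; bidirectional fit vs DMSO baseline.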

[19] = read-out: Broad substrate specificity ATP-binding cassette transporter ABCG2 (Homo sapiens) (UniProt Q9UNQ0); test: LTEA_HepaRG_ABCG2: Life Technologies and Expression Analysis (LTEA) Assay for ABC Transporter (ABCG2) using HepaRG (AID 2283465)
Summary of the method: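 HepaRG, 48 h exposure, 8-pt half-log series from 100 uM, 0.5% DMSO vehicle, duplicates. Readout: ABCG2 transcript by qRT-PCR (Fluidigm array), housekeeping-normalized; bidirectional curve fit relative to DMSO baseline.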

Measured: AC50

Sequence of Broad substrate specificity ATP-binding cassette transporter ABCG2 (Homo sapiens) (Q9UNQ0 whole entry, looked up): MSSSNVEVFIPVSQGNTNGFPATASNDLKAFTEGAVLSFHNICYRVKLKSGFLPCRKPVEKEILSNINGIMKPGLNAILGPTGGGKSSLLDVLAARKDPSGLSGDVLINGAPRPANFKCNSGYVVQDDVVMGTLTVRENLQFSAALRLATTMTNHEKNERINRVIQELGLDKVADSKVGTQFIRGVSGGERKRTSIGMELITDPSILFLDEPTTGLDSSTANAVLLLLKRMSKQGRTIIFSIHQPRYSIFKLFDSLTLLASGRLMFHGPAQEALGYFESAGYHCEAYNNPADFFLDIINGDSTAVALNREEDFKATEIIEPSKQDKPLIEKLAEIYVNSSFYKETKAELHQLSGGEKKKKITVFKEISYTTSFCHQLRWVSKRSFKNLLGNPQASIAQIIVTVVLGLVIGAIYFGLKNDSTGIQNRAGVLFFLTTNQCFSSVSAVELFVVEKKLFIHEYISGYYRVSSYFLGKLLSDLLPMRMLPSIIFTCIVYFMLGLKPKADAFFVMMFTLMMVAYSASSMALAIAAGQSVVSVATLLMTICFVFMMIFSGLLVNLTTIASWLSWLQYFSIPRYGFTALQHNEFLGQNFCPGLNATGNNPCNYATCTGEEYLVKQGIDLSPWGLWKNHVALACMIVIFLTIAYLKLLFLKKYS
Sequence of Fatty acid synthase (Homo sapiens) (P49327 whole entry, looked up): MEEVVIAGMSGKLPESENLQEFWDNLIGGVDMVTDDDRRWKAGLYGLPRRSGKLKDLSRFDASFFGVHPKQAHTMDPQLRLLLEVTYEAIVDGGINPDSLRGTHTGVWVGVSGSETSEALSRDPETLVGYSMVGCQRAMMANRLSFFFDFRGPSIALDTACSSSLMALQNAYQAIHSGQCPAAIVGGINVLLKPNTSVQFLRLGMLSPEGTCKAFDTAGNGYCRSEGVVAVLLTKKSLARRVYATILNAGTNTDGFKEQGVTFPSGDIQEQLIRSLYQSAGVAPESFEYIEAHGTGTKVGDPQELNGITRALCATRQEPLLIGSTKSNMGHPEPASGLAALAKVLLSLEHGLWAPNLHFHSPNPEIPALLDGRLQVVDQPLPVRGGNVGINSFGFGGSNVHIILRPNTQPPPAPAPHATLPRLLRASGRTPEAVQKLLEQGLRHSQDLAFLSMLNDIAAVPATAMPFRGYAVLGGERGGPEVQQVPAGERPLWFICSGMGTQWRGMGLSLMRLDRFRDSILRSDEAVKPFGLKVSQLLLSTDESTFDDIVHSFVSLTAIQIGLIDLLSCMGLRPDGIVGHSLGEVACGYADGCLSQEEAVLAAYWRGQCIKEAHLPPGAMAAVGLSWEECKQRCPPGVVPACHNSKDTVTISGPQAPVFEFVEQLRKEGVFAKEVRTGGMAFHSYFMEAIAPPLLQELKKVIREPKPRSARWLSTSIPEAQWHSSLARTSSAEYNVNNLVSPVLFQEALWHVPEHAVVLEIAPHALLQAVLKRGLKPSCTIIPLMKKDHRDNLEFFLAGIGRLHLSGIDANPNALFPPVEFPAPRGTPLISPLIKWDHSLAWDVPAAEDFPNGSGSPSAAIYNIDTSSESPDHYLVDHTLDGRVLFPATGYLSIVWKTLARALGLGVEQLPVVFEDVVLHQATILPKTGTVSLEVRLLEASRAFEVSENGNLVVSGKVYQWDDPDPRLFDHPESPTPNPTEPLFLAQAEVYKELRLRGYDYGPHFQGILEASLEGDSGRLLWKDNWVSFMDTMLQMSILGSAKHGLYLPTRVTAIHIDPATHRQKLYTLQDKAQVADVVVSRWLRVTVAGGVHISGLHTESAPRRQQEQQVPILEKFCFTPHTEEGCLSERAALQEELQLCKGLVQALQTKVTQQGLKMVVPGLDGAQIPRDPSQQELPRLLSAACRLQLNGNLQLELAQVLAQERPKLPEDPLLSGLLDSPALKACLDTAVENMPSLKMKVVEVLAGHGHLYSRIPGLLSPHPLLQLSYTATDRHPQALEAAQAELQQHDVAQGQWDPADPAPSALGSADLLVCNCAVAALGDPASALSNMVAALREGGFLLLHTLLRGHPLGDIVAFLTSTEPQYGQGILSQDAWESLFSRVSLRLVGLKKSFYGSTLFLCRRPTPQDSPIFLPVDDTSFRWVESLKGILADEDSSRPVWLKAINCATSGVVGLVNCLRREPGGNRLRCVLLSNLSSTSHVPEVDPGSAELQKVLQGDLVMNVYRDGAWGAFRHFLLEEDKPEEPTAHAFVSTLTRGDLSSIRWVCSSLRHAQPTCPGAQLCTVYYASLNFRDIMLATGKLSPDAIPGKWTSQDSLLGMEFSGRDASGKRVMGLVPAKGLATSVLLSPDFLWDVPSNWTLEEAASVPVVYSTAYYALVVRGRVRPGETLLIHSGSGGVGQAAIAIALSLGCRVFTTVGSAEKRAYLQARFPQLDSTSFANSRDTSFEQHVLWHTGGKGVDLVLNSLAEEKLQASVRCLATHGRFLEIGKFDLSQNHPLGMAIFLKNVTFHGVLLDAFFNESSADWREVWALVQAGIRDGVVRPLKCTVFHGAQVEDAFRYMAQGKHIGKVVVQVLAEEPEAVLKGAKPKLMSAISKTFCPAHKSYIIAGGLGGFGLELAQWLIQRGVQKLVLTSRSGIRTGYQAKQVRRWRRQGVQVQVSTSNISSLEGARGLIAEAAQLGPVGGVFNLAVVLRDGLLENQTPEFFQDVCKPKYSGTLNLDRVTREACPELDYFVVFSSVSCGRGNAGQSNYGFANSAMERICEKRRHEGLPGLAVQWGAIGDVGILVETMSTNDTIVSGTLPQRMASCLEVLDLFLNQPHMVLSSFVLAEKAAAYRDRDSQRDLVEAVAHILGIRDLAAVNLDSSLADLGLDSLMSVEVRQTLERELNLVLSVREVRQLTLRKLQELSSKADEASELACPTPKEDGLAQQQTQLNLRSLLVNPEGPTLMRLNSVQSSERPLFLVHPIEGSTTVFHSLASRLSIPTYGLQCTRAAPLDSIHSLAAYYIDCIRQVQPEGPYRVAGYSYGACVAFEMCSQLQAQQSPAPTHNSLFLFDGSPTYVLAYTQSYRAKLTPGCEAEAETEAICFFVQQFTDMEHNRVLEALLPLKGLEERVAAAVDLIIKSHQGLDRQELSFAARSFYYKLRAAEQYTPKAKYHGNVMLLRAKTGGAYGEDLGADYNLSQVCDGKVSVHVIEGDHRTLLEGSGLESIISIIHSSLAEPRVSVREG

CCCCCCCCCCCCCCCS(=O)(=O)Oc1ccccc1
active: [7] 11.4 µM | [12] 13.3 µM | [16] 11.2 µM
not listed: [19]
inactive: all other assays above

c1ccc2c(c1)Cc1ccccc1-2
active: [7] 50 µM
not listed: [6]
inactive: all other assays above

CCCCC(CC)COC(=O)CCCCC(=O)OCC(CC)CCCC (stereo not drawn)
not listed: [6] | [13]
inactive: all other assays above

CC[C@H](c1ccc(O)cc1)[C@@H](CC)c1ccc(O)cc1
inactive: [7] | [11] | [14] | [15] | [19]
active: [1] 76.2 µM | [2] 62.4 µM | [3] 89.8 µM | [4] 77 µM | [5] 78.4 µM | [8] 75.7 µM | [9] 78.5 µM | [10] 77 µM | [12] 77.5 µM | [13] 66.9 µM | [16] 94.4 µM | [17] 83.9 µM | [18] 77.8 µM

CC(C)(C)CC(C)(C)c1ccc(O)c(-n2nc3ccccc3n2)c1
active: [1] 50 µM | [7] 41 µM | [12] 50 µM | [16] 50 µM | [19] 30.6 µM
not listed: [6] | [13]
inactive: all other assays above

C=C(C)C(=O)OCCC(F)(F)C(F)(F)C(F)(F)C(F)(F)C(F)(F)C(F)(F)F
active: [7] 10.2 µM
not listed: [19]
inactive: all other assays above

NC(=O)N1C(=O)C(C(=O)c2cc(Cl)cs2)c2cc(F)c(Cl)cc21 (stereo not drawn)
inactive: [1] | [3] | [8]
active: [2] 28.7 µM | [4] 13.1 µM | [5] 25.1 µM | [7] 3.31 µM | [9] 12.6 µM | [10] 36 µM | [11] 35 µM | [12] 19.4 µM | [14] 12.8 µM | [15] 15.6 µM | [16] 27.7 µM | [19] 50 µM | [17] 21 µM | [18] 50 µM
